MEKK2wt PB1 HTS – modulators of MEK5 binding to wildtype MEKK2, primary screen, biochemical, multiplex bead flow cytometry, Alexa488-MEK5; AID 1531, 2009; binding response (% of control), % at 10 µM; 290,000 compounds, 1.1% hits; Mitogen-activated protein kinase kinase kinase 2 (Homo sapiens), Q9Y2U5; Alexa488-MEK5 binding to MEKK2 WT; actives lie on both sides; in the data active = binding response below about 67% or above about 130%
MEKK2mut PB1 HTS – MEK5 binding signal on mutant MEKK2 PB1, primary screen, biochemical, multiplex bead flow cytometry, Alexa488-MEK5. Alexa488-MEK5 binding to MEKK2 mutant. percent response, % at 10 µM. 290,000 compounds, 0.35% hits; in the data active = percent response above about 24%, passing the limit was not always enough
CHT allo act – CHT positive allosteric modulators, primary screen, cell-based, membrane potential dye, choline EC20. B-score at 10 µM. 310,000 compounds, 0.49% hits. CHT-expressing cells; hits give high values; LV-AA mutant CHT in HEK293 cells. AID 488977, 2010;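 active = initial fluorescence not abnormally high and integrated response B-score, plate-corrected, over 3 SD above library mean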
Target sequence (Q9GZV3 whole entry, looked up): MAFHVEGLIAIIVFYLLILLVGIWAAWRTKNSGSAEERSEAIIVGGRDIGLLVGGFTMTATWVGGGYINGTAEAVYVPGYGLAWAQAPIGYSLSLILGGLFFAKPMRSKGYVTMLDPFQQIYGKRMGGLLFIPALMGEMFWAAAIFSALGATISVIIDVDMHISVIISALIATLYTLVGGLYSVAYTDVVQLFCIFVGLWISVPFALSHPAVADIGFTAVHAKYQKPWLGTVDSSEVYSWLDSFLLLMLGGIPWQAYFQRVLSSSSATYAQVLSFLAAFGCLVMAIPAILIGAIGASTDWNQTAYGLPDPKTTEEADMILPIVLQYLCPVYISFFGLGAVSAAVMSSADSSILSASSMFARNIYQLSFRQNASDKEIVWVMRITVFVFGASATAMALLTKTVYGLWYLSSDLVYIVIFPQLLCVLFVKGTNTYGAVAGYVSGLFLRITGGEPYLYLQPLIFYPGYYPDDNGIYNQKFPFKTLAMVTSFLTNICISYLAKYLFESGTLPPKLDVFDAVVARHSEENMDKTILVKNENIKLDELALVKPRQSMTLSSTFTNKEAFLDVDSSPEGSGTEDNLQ
SUMO Mot1 rescue – yeast Mot1-301 growth rescue at high temperature, primary screen, SUMOylation pathway inhibitor project, S. cerevisiae, ATP luminescence, 38.5C. S. cerevisiae Mot1-301 growth rescue; percent above DMSO median, 100 means doubled. growth rescue, % at 18.8 µM. 320,000 compounds, 1% hits. AID 2716, 2010;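 active = every valid replicate shows activation above 250% relative to neutral control wells; inactive = the rest, any valid replicate at or below 250%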;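 also: OY570 slx delta 5 strain wells were the positive control but not used for scaling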
MEKK3 PB1 HTS – modulators of MEKK3-MEK5 PB1 binding, primary screen, biochemical, wildtype MEKK3, multiplex bead flow cytometry, Alexa488-MEK5; bead-based flow cytometry, Alexa488-MEK5 binding to MEKK3; actives lie on both sides; 0 = blocked by unlabeled MEK5, 100 = vehicle; 290,000 compounds, 1.4% hits; binding response (% of control), % at 10 µM;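 active = binding response more than 3 SD above or below the average of its plate-row segment, actives on both sides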;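 also: Alexa488 bead fluorescence after subtracting the streptavidin-only scavenger bead signal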
CHT block – inhibitors of human choline transporter CHT | CHT-expressing cells, membrane potential dye, choline response; hits give low values | 310,000 compounds, 0.86% hits | AID 488975, 2010 | B-score at 10 µM;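 active = B-score over 3 SD under the library average, and starting fluorescence ratio not unusually high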;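 also: choline stimulus applied at its EC90 after an EC20 pre-addition; B-score computed on integrated fluorescence ratio after choline addition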
MEKK2wt confirm – modulators of MEK5 binding to wildtype MEKK2, confirmation, biochemical, single concentration, multiplex bead flow cytometry | shares compounds with MEKK3 PB1 HTS | Alexa488-MEK5 binding to MEKK2 WT; actives lie on both sides | binding response (% of control), % at 10 µM | 5,900 compounds, 2.4% hits; in the data active = binding response below about 16% or above about 210%; inactive = in between
MEKK2mut confirm – mutant MEKK2 PB1-MEK5 binding signal retest – biochemical, single concentration, multiplex bead flow cytometry, confirmation; shares compounds with MEKK3 PB1 HTS; Alexa488-MEK5 binding to MEKK2 mutant; percent response, % at 10 µM; 5,900 compounds, 2% hits; AID 1893, 2009; in the data active = percent response mostly above about 71%, no sharp cut-off; inactive = mostly below about 38%;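 also: higher means compound restores mutant binding toward wildtype level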
MEKK3 confirm – MEKK3 wild-type PB1 binding to MEK5, inhibitors, confirmation, biochemical, bead multiplex flow cytometry, single concentration, wildtype; shares compounds with MEKK3 PB1 HTS; Alexa488-MEK5 binding to MEKK3; hits give low values; binding response (% of control), % at 10 µM; 5,900 compounds, 1.8% hits; AID 1894, 2009;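 active = binding response below 72% of control, or above a set upper limit, though filed actives all read lower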;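 also: 100% = DMSO only wells and 0% = binding blocked by excess unlabeled MEK5; lower values mean stronger disruption of MEK5 binding to MEKK3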
* hit, by the source's call; i = inactive; / = no result shown; [ ] = remark or other dose. Shown are actives, neighbours in structure and some others; about 4.1% of the full set was active somewhere.

SMILES	MEKK2wt PB1 HTS	MEKK2mut PB1 HTS	CHT allo act	SUMO Mot1 rescue	MEKK3 PB1 HTS	CHT block	MEKK2wt confirm	MEKK2mut confirm	MEKK3 confirm
COc1cccc(O)c1CN1CCC(C(=O)Nc2ccc(-c3cccc(C)c3)cc2)CC1	227*	61*	i	-1	119	i	134	16	101
Nc1nc(Cl)cc(Sc2ccc3ccccc3c2)n1	119	26*	i	-2	115	i	111	4	106
CCC12CN3CCN(CC(C3)/C1=N\NC(=O)Nc1ccccc1)C2	108	1	i	13	129*	i	103	5	103
Nc1ccc2nc(CCCCCCCCc3nc4ccc(N)cc4[nH]3)[nH]c2c1	140*	9	i	129	107	i	147	36	102
Cc1ccc(C(=O)N2CCN(c3ncccn3)CC2)cc1	98	-5	i	403	100	i	/	/	/
Cc1ccccc1C(=O)N(C)c1ccccc1C(=O)NCc1ccccc1	104	2	i	-6	99	i	/	/	/
COc1ccc(/C=N/NC(=O)c2ccc(O)cc2O)cc1CSc1ccccn1	103	0	i	10	136*	i	97	-2	100
Cc1ccccc1OCC(=O)OC(C)CN1CCN(C)CC1 (centres undefined)	73	-37	i	-24	69*[inhibitor]	i	111	10	107
FC(F)(F)c1cccc(NC(=S)NC(c2ccccc2)c2ccccc2)c1	169*	10	i	0	152*	i	176	42	106
O=C(CN1CCOCC1)OCCCC1CCCCC1	102	2	i	6	100	i	/	/	/
O=C(c1ccc2ccccc2c1)c1c[nH]cc1-c1ccccc1	105	5	i	-24	129*	i	104	-6	103
O=C(Nc1nc(-c2ccccc2)ns1)c1ccncc1	105	5	i	5	100	i	/	/	/
O=C(CSC1=NCCS1)c1ccc(Cl)cc1	282*	129*	i	-8	115	i	104	-6	102
CN(C)c1ccc(/C=C2/C=C(c3ccc4c(c3)CCCC4)OC2=O)cc1	68	-8	i	-34	73*[inhibitor]	i	81	-1	83
COCCNC(=O)CSCc1cc(C)cc(C)c1	101	2	i	61	102	i	/	/	/
COc1ccc(S(=O)(=O)NCCSc2ccc(C)cc2)cc1OC	123	9	i	628	122*	i	98	1	100
CC(=O)Nc1nnc(-c2ccccn2)o1	103	0	i	5	134*	i	100	8	99
Cc1nnc(NC(=O)C23CC4CC(CC(C4)C2)C3)s1	107	8	i	-7	107	i	/	/	/
COC(=O)CCC(=O)OC1(C)C(=O)C=C2C=C(C3CC3)N(CCN3CCOCC3)C=C2C1=O (centres undefined)	143*	4	i	-4	119	i	108	6	104
Cc1ccc(N(CC(O)CON=C2c3ccccc3-c3ccccc32)S(C)(=O)=O)cc1 (centres undefined)	95	-5	i	8	98	i	/	/	/
Cc1onc(-c2ccccc2)c1C(=O)N1CCN(c2ncccc2C(F)(F)F)CC1	104	5	i	-8	100	i	/	/	/
O=C(N/N=C/c1ccc(F)cc1)c1ccc(OCc2ccccc2)cc1	99	-2	i	13	102	i	/	/	/
COc1ccc(-c2csc(N(CCCN(C)C)C(=O)c3ccc(C(C)(C)C)cc3)n2)cc1	162*	26*	i	-13	110	i	172	38	108
CC(=O)NN1C(=O)/C(=C\c2ccc(Cl)cc2)SC1=S	91	-3	i	11	96	i	/	/	/
CC(C)C[C@H](NC(=O)[C@@H]1Cc2c([nH]c3ccccc23)C2c3ccccc3C(=O)N21)C(=O)NCC1CCCO1 (some centres undefined)	101	1	i	283	99	i	/	/	/
SMILES	MEKK2wt PB1 HTS	MEKK2mut PB1 HTS	CHT allo act	SUMO Mot1 rescue	MEKK3 PB1 HTS	CHT block	MEKK2wt confirm	MEKK2mut confirm	MEKK3 confirm
O=C1/C(=C\c2ccc(-c3ccccc3Cl)o2)SC(=S)N1CC1CCCO1 (centres undefined)	35*[inhibitor]	-28	i	5	60*[inhibitor]	i	40	-24	82
CC(Cc1c[nH]c2ccccc12)NC(N)=O (centres undefined)	111	0	i	-6	129*	i	107	13	111
COc1ccc(-c2nn(-c3ccccc3C)cc2CNCCc2cnc[nH]2)cc1F	149*	-6	i	10	112	i	161	22	105
C#CCOCCOCCOCCNc1nc(N2CCN(C(=O)[C@H](CCCCN)n3cc([C@@H](N)C(C)CC)nn3)CC2)nc(N2CCN(C(=O)[C@H](CCCCN)n3cc([C@@H](N)CO)nn3)CC2)n1 (some centres undefined)	107	-29	i	-9	90	i	/	/	/
CCCN1CCC(=O)N(CCSc2ccc(NC(C)=O)cc2)CC1	108	1	i	-5	71*[inhibitor]	i	98	-4	97
CCN1CCN(c2ccc(NC(=O)CCc3c(C)nc4c(-c5ccc(F)cc5)c(C)nn4c3C)cc2)CC1	146*	20	i	-25	104	i	132	24	108
Cc1[nH]c(C(=O)O)c(C#N)c1C(=O)c1ccccc1	95	0	i	-11	96	i	/	/	/
Cc1ccnc(NC(=O)Cc2ccc(-c3ccccc3)cc2)c1	101	3	i	2	97	i	/	/	/

Assay outcomes from PubChem.
